Results as given in PubChem BioAssay AID720519 (National Center for Advancing Translational Sciences (NCATS), 2013).
Results filed as inconclusive are left out. The source made the active and inactive calls. Calls follow the shape of the dose curve; as a rule, active = well fitted activation curve with a large enough effect; inconclusive = small, poorly fitted or top-dose-only effect; inactive = flat fitted curve, though single readings scatter.

Assay: qHTS for Inhibitors of Cell Surface uPA Generation: Confirmatory Assay for Cherry-picked Compounds
Settings: cell surface uPA activity generation, qHTS confirmation; series mostly up to 115 µM
In short: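 RAW 264.7 cells at 4000/well, incubated overnight, then treated with compounds. After 24 h at 37 C, viability was read by ATPlite luminescence. An increase in signal indicates blocked uPA-dependent LF entry.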
Potency is read from the fitted curve at half-maximal effect.

Potency, inactive:
NC(=O)c1cc2c3ccccc3ccn2c1-c1ccccc1, O=C(O)C(Nc1nc(C(F)(F)F)nc2ccccc12)c1ccccc1 (stereo not drawn), COc1cc(F)ccc1S(=O)(=O)n1c(C)nc2ccccc21, CCOC(=O)Cc1csc(NC(=O)Nc2cccc(OC)c2)n1, CCOCc1nnc(NC(=O)C2CCN(C(=O)C3CC(=O)N(c4ccc(C)cc4)C3)CC2)s1 (stereo not drawn), CC1CCCCN1C(=O)CSc1nc2ncccc2[nH]1 (stereo not drawn), Cc1nc(NC(=O)CSc2nnc(C3CC3)n2C)sc1C(=O)N(C)C, O=C1CCCc2ccccc2N1Cc1ccc(F)cc1, COc1ccc(Nc2nc(-c3ccccc3)c(C(=O)Nc3cccnc3)s2)cc1, COC(=O)CCNS(=O)(=O)c1ccc2nsnc2c1, O=C(NC(=O)c1ccccc1)Nc1cccc(S(=O)(=O)N2CCCCC2)c1, CCC(=O)Nc1nc(-c2cc([N+](=O)[O-])cs2)cs1, Cc1ccc(C(O)(COC(=O)C(C)C)COC(=O)C(C)C)c(O)c1, Cc1ccc([C@H]2C(C(=O)O)=CC[C@@H](c3cccc(C)c3)N2S(=O)(=O)c2ccc(C)cc2)cc1, COc1cccc(C2CC(c3ccc(C)cc3)n3ncnc3N2)c1 (stereo not drawn), Cc1nc2nc(C)c(NS(=O)(=O)c3ccc(Cl)cc3)c(=O)n2[nH]1, O=[N+]([O-])c1ccc(SCc2ccncc2)nc1, O=C(CC1(O)C(=O)Nc2ccccc21)c1cccc(Br)c1 (stereo not drawn), C=C(C(=O)O)C1CCC2(C)CCCC(C)(O)C2C1 (stereo not drawn), COCCOc1ccc(C(F)(F)F)cc1NC(=O)COC(=O)Cc1c[nH]c2ccccc12, Cc1noc(C)c1COc1ccc(C(=O)O)cc1, Cc1cc(C)n(-c2cc(C(=O)O)cc(C(=O)O)c2)n1, Cc1cc(C)n(CCCNC(=O)c2ccc(C)o2)n1, Cc1cccc(C)c1NC(=O)c1c(O)c2ccccc2[nH]c1=O, COc1ccc(/C=C/C(=O)Nc2ccccc2Cl)cc1S(=O)(=O)N1CCOCC1, O=C(CSc1ccc([N+](=O)[O-])cn1)Nc1nccs1, CC(=O)c1ccc(NC(=O)CN2CCN(c3ccccc3)CC2)cc1, CC(C)N1CCc2c(sc(NC(=O)CCc3ccccc3)c2C(N)=O)C1, CCOc1cc(C(=O)OCC(=O)c2cc(C)n(CC3CCCO3)c2C)ccc1OCC(=O)N1CCOCC1 (stereo not drawn), CC1CN(C(=O)CCC(=O)NCc2ccccc2)c2ccccc2S1 (stereo not drawn), C=CCN1C=C2C(=O)C(C)(OC(=O)c3cnc4ccccc4n3)C(=O)C=C2C=C1/C=C/COC (stereo not drawn), COc1ccc(-n2nnnc2SCC(=O)Nc2nnc(C)s2)cc1, O=c1ccc(S(=O)(=O)N2CCCC2)c[nH]1, CC1(NC(=O)CSc2nnc(-c3c[nH]c4ccccc34)n2C2CC2)CCS(=O)(=O)C1 (stereo not drawn), CC(C)C(NC(=O)Cc1ccccc1)C(=O)N1CCN(c2cccc(Cl)c2)CC1 (stereo not drawn), CCc1ccccc1N(CC(=O)N1CCCC1)S(C)(=O)=O, Cn1cnc([N+](=O)[O-])c1Sc1ccc(Br)cc1

Potency, active:
C=CC(=O)N1C/C(=C/c2ccccc2)C(=O)/C(=C\c2ccccc2)C1 26.1 µM
